Here are results for 88 compounds from PubChem BioAssay AID504848 (National Center for Advancing Translational Sciences (NCATS), 2011).

About 1,400 (61%) of roughly 2,300 compounds were called active. Another 29% or so got no clear call; they are omitted. Calls come from the whole dose curve; as a rule, active = well fitted inhibition curve with a large enough effect; inconclusive = small, poorly fitted or top-dose-only effect, or effect the other way; inactive = no such curve, though single readings can be large or run the other way. So high a share suggests a set chosen from earlier hits. Some of the results follow.
% is set by controls: 0 for no effect and ±100 for the full control effect; potency is the fitted concentration of half-maximal effect.

A short description of the assay: Confirmation screen for delayed death inhibitors of the malarial parasite plastid, 96 hour incubation. Note: nearly all actives have a fitted effect of over 60% in size. Particulars: P. falciparum luciferase growth in erythrocytes; series mostly up to 28.7 µM; activity change, negative = inhibition: at the top concentration. The source says:
The goal of this screen is to discover new antimalarial compounds that act by inhibiting the development of the apicoplast in the malarial parasite Plasmodium falciparum. The biochemical processes that make this organelle essential for erythrocytic stage parasites are not well understood. However, antibiotics, such as azithromycin and tetracycline, which target the apicoplast translational machinery, have a potent antimalarial effect. […] We have developed a cell-based assay that measures parasite growth based on the expression of an integrated copy of a firefly luciferase reporter. To detect small molecules that cause this "delayed death phenotype, erythrocytes infected with the luciferase-expressing parasites were incubated with compounds for either one or two generations, corresponding to 48 and 96 hours, respectively. Compounds that inhibit parasite growth in the second generation, but not the first, should be enriched in antimalarials that target the apicoplast. Growth inhibition is detected by a decrease in luciferase activity. MLPCN Grant: R21 NS059500 Assay Provider: David Fidock and Eric Ekland, Columbia University Keywords: NIH Roadmap, MLPCN, MLI, MLSMR, qHTS, NCGC, qHTS, malaria, luciferase, viability
Four microliters of culture medium (RPMI 1640 with 0.5% w/v Albumax (GIBCO), 24 mM sodium bicarbonate and 10 ug/mL gentamycin) were dispensed by a Multi-drop Combi into white solid 1536-well plates (Grenier) and 23 nL compound was added by a pin tool. Four microliters of infected erythrocytes (2% hematocrit, 0.1% parasitemia final concentration) in culture medium were dispensed and the plates incubated for 96 hours at 37 C in 5% CO2. Two microliters of luciferase detection reagent was added and luminescence was detected by a ViewLux (PerkinElmer) reader
In the case of `CC(C)CNC(=O)C(=O)Nc1cc2c3c(c1)C(C)C(=O)N3CCC2` (stereo not drawn), the Potency was 14.1 µM (active).

In the case of `CC(C)NC(=O)c1onc(CSc2cccc3ccccc23)c1C(=O)O`, the “activity change, negative = inhibition” value is -18.8% (inactive).

On to `COc1ccc(-c2cc(C)no2)cc1S(=O)(=O)Nc1cccc(CN2CCCC2)c1`, for which the Potency is 12.6 µM (active).

On to `CCCCOc1ccc(NC2=NC3(CCCC3)N=C(N)N2)cc1`, for which the Potency was 0.708 µM (active).

As to `Cc1cccc(N2CCN(C3=NC(=O)C(Cc4ccccc4)S3)CC2)c1` (stereo not drawn), the Potency was 1.58 µM (active).

For the compound `CC1CCCCC1NC(=O)/C(C#N)=C/C=C/c1ccccc1[N+](=O)[O-]` (stereo not drawn), the Potency was 4.47 µM (active).

`O=C(c1[nH]ncc1-c1cccc(Br)c1)C1CO1` (stereo not drawn): the Potency was 12.6 µM (active).

With `O=[N+]([O-])c1c(Nc2ccccc2O)cc(Cl)c2nonc12`, the Potency is 3.55 µM (active).

Regarding `Cc1ccc(C)c(-c2cc(C(=O)NNC(=S)NCC(C)C)c3ccccc3n2)c1`, the Potency is 11.2 µM (active).

For `COc1ccccc1-c1cc(C(=O)N/N=C/c2cccs2)c2ccccc2n1`, the Potency is 6.31 µM (active).

`COc1ccc2nc3cc(Cl)ccc3c(Nc3cc(C(C)C)c(O)cc3C)c2c1`: the Potency was 0.0251 µM (active).

Consider `Cc1ccc2c(CN(C)Cc3cccc(F)c3)cc(=O)oc2c1C`, for which the Potency is 12.6 µM (active).

For the compound `O=S(=O)(Nc1ccc(O)c(Sc2nc3ccccc3s2)c1)c1cccc2ccccc12`, the Potency was 12.6 µM (active).

Regarding `O=C(NCc1ccccc1)C(c1cccnc1)N(C(=O)c1ccccn1)c1ccccc1F` (stereo not drawn), the “activity change, negative = inhibition” value was -26.2% (inactive).

For `CCN(CC)CCC[C@H](C)Nc1c2ccc(Cl)cc2nc2ccc(OC)cc12`, the Potency is 0.224 µM (active).

As to `COC(=O)COc1ccc2c(=O)c(-c3ccccc3OC)coc2c1`, the “activity change, negative = inhibition” value was -27.7% (inactive).

With `CCCC(=O)NC(c1ccccc1)c1c(O)ccc2ccccc12` (stereo not drawn), the Potency is 4.47 µM (active).

For `O=C(/C=C/c1ccccc1)/C=C/c1ccccc1`, the Potency was 2.51 µM (active).

In the case of `COC(=O)[C@@H]1C[C@]2(OC(=O)c3ccccc3)C=CC(=O)C[C@@H]2N1C(=O)OCc1ccccc1`, the Potency is 12.6 µM (active).

For `CC(=O)/C(C#N)=C1\NC(=O)C(Cc2cc(Cl)ccc2Cl)S1` (stereo not drawn), the Potency is 14.1 µM (active).

With `CC(C)(C)NC(=O)CSc1nnc(-c2ccccc2)c(-c2ccccc2)n1`, the Potency is 14.1 µM (active).

As to `C=CCNC(=O)c1onc(CSc2cccc3ccccc23)c1C(=O)O`, the “activity change, negative = inhibition” value is -23.7% (inactive).

`O=C(C1CCC1)N1CCc2cc(S(=O)(=O)NCc3ccco3)ccc21`: the “activity change, negative = inhibition” value is -14.6% (inactive).

Take `CCCOc1ccc(/C=C/C(=O)NC2CCCCC2)cc1OC`: the Potency is 15.8 µM (active).

Turning to `CSc1c(CC(=O)Nc2ccccc2)n(C)c2ccccc12`, the Potency is 8.91 µM (active).

On to `O=c1c(Cl)cc(Cl)nn1-c1ccccc1`, for which the Potency is 12.6 µM (active).

Regarding `CCN(CC)Cc1cc2[nH]c3c4ccc(Cl)cc4ncc3c2cc1OC`, the Potency is 0.199 µM (active).

Regarding `Cc1nc(-c2ccc(S(=O)(=O)N3CCCN(CCc4ccccc4)CC3)s2)cs1`, the Potency is 3.55 µM (active).

Take `O=C(C1CCC(=O)N1Cc1ccccc1Cl)N1CCN(c2cccc(Cl)c2)CC1` (stereo not drawn): the Potency is 11.2 µM (active).

For `O=C(/C=C/c1cccnc1)c1ccc(O)cc1`, the Potency is 11.2 µM (active).

As for `CCN(CC)S(=O)(=O)c1ccc(N2CCc3ccccc3C2)nc1`, the Potency was 14.1 µM (active).

Take `COc1ccc2cc(C(=O)/C=C/c3cc(OC)c(O)c(OC)c3)ccc2c1`: the Potency was 15.8 µM (active).

Turning to `Cc1cc(Sc2nnc(N)s2)c2ccccc2n1`, the Potency is 5.62 µM (active).

Consider `COc1ccc(NC2CCCN(C(=O)CCc3ccncc3)C2)cc1OC` (stereo not drawn), for which the “activity change, negative = inhibition” value was -18.3% (inactive).

In the case of `CCc1ccc(N/C(SCc2cccc(F)c2)=C(/C#N)C(=O)NCc2ccco2)cc1`, the Potency is 7.94 µM (active).

As for `Cc1cc(Br)ccc1NC(=O)CNC(=O)Cn1ncc(Cl)c(Cl)c1=O`, the Potency is 11.2 µM (active).

On to `Cc1c(C)n2c(SCC(=O)Nc3ccc4c(c3)OCCO4)nnc2[nH]c1=O`, for which the Potency is 1.58 µM (active).

For the compound `COc1ccc(CNCc2ccc3ccccc3c2)c(OC)c1`, the Potency was 11.2 µM (active).

`Cc1c(C(=O)N2CCC(n3nccc3NC(=O)C3CC3)CC2)[nH]c2ccc(Cl)cc12`: the Potency was 14.1 µM (active).

As to `CCN(CC)CCNC(=O)C1c2cc(OC)c(OC)cc2C(=O)N2CCc3ccccc3C12` (stereo not drawn), the Potency was 2.24 µM (active).

In the case of `COc1cccc(-c2sc3ccc(OC)cc3c2-c2cc(F)cc(OC)c2)c1`, the Potency is 10 µM (active).

Take `CCN(CC)C(=O)COc1coc(CN2CCN(c3cccc(Cl)c3)CC2)cc1=O`: the Potency is 4.47 µM (active).

As for `COc1cc2c(O)c3c(c(-c4ccc5c(c4)OCO5)c2cc1OC)C(=O)OC3`, the Potency was 6.31 µM (active).

`NNc1nc(-c2ccccc2Cl)c2cc(Br)ccc2n1`: the Potency was 11.2 µM (active).

With `Cc1ccc(-n2c(-c3ccc(Cl)cc3)c[n+]3c2CCC3)cc1`, the Potency is 0.0398 µM (active).

As for `COc1cc2c(cc1OC)CN(C(=O)COc1ccccc1[N+](=O)[O-])CC2`, the Potency is 14.1 µM (active).

Consider `CCN(CC)S(=O)(=O)c1cccc(NC(=O)c2cc(-c3cccs3)nn2-c2ccccc2)c1`, for which the Potency was 12.6 µM (active).

Consider `Cc1ccc(S(=O)(=O)N2CCN(c3ccc(C(=O)N4CCOCC4)cc3[N+](=O)[O-])CC2)cc1`, for which the Potency was 4.47 µM (active).

`COc1ccc(NC(=O)CCCn2nc(C)c3c(C)n(-c4ccccc4)nc3c2=O)cc1`: the Potency is 11.2 µM (active).

Turning to `COc1ccc2[nH]c3c(NCCN(C(C)C)C(C)C)ncnc3c2c1`, the Potency is 3.98 µM (active).

Take `COc1cccc(C(=O)NNc2c3ccccc3nc3ccccc23)c1`: the Potency was 15.8 µM (active).

As to `CCc1nc(Nc2ccncc2)c2oc3ccccc3c2n1`, the Potency is 3.98 µM (active).

Take `O=C(NCc1ccco1)c1cc2sccc2n1Cc1ccc(F)cc1`: the Potency is 11.2 µM (active).

For the compound `O=C(Nc1ccccc1N1CCOCC1)c1ccc(F)c(S(=O)(=O)N2CCOCC2)c1`, the Potency is 8.91 µM (active).

In the case of `CCOC(=O)c1c(NC(=O)CSc2c[nH]c3ccccc23)sc2c1CCCC2`, the Potency was 12.6 µM (active).

In the case of `N#C/C(=C\c1ccc(-c2ccc(C(=O)O)cc2)o1)C(=O)Nc1ccc(F)cc1`, the Potency is 10 µM (active).

Regarding `COc1ccc(Cl)cc1NC(=O)C1Cc2cc(S(=O)(=O)N3CCCC3)ccc2N1C(C)=O` (stereo not drawn), the Potency is 11.2 µM (active).

On to `COC1C(OC(=O)/C=C/C=C/C=C/C=C/C(=O)O)CCC2(CO2)C1C1(C)OC1CC=C(C)C` (stereo not drawn), for which the Potency is 0.0501 µM (active).

Take `COCCN(C(=O)c1ccccc1F)c1nnc(-c2ccc(OC)cc2)s1`: the Potency is 7.08 µM (active).

For the compound `ClC(/C=N/n1cnnc1)=C/c1ccccc1`, the Potency was 10 µM (active).

On to `CC(=O)N1CN(C2CCCC2)Cc2c1sc1c2CCCC1`, for which the Potency was 6.31 µM (active).

For `C#CCn1c(S(=O)(=O)Cc2ccc(F)cc2)nc(-c2ccccc2)c1-c1ccccc1`, the Potency is 12.6 µM (active).

Consider `COc1ccc(CSC2=NCCN2)cc1Br`, for which the Potency was 12.6 µM (active).

On to `CC1CCN(C(=O)Cn2c(=O)oc3cc(S(=O)(=O)N4CCCCC4)ccc32)CC1`, for which the Potency is 12.6 µM (active).

As for `Cc1cccc(Oc2nc3ccccn3c(=O)c2/C=C(\C#N)C(=O)NC2CCS(=O)(=O)C2)c1C` (stereo not drawn), the Potency was 12.6 µM (active).

Take `CCN(CC)CCNC(=O)c1ccc(NC(=O)c2ccccc2-c2ccc(C(F)(F)F)cc2)cc1`: the Potency was 11.2 µM (active).

Consider `Cc1c(NC(=O)C(C)Sc2nccn2C)c(=O)n(-c2ccccc2)n1C` (stereo not drawn), for which the “activity change, negative = inhibition” value is -5.32% (inactive).

With `COc1ccccc1NC(=O)c1ccc2nc(-c3ccccc3)c(-c3ccccc3)nc2c1`, the “activity change, negative = inhibition” value is 2.71% (inactive).

On to `CC(=O)c1ccc(N/N=C(/C(N)=O)C2=NC(C)(C)Cc3ccccc32)cc1`, for which the Potency was 6.31 µM (active).

As for `Cc1nn(C(C)C(=O)NCCC2=CCCCC2)c(=O)c2nn(-c3ccccc3)c(C)c12` (stereo not drawn), the Potency was 11.2 µM (active).

For `Cc1ccc(NC(=O)c2cc(C(C)(C)C)nn2Cc2ccccc2)cc1`, the Potency was 12.6 µM (active).

On to `COc1ccc(C)cc1N(CC(=O)Nc1ccc(S(=O)(=O)N2CCCC2)cc1)S(C)(=O)=O`, for which the Potency was 8.91 µM (active).

`Cn1c(/C=C/c2ccc(Cl)cc2)c([N+](=O)[O-])c(=O)n(C)c1=O`: the Potency is 6.31 µM (active).

Take `CC(NC(=O)c1cc2sccc2n1C)c1ccc2c(c1)OCCO2` (stereo not drawn): the “activity change, negative = inhibition” value is -11.1% (inactive).

As to `Cc1cccc(C)c1N1CCN(C(=O)c2ccc3c(c2)OCO3)CC1`, the Potency is 12.6 µM (active).

Turning to `CC(=O)Nc1sc2c(c1-c1nc3ccccc3s1)CCN(C(C)C)C2`, the Potency is 0.316 µM (active).

Consider `COc1cccc(/C=N/N2CCN(C3c4ccccc4-c4ccccc43)CC2)c1O`, for which the Potency was 14.1 µM (active).

As to `CO[C@H](C(=O)[C@@H](O)[C@@H](C)O)C1Cc2cc3cc(O[C@H]4C[C@@H](O[C@H]5C[C@@H](O)[C@H](O)[C@@H](C)O5)[C@@H](O)[C@@H](C)O4)c(C)c(O)c3c(O)c2C(=O)[C@H]1O[C@H]1C[C@@H](O[C@H]2C[C@@H](O[C@H]3C[C@](C)(O)[C@H](O)[C@@H](C)O3)[C@H](O)[C@@H](C)O2)[C@H](O)[C@@H](C)O1` (stereo partly drawn), the Potency is 0.562 µM (active).

Regarding `COC(=O)c1cc(=O)n(Cc2cccs2)c(=Nc2ccccc2)s1`, the “activity change, negative = inhibition” value is 3.33% (inactive).

Consider `CCC[C@H]1C[C@H](C(=O)N[C@@H]([C@H]2O[C@@H](SC)[C@@H](O)[C@@H](O)[C@@H]2O)[C@H](C)Cl)N(C)C1`, for which the Potency is 0.199 µM (active).

In the case of `O[C@@H]1[C@@H](O)C=C2CCN3Cc4cc5c(cc4[C@H]1C23)OCO5` (stereo partly drawn), the Potency is 1.58 µM (active).

As to `Cc1ccc(Cn2c(C)nc3c(c2=O)c2nc4ccccc4nc2n3Cc2ccco2)cc1`, the Potency was 5.01 µM (active).

Consider `COc1ccc(C(=O)/C(=C\c2ccco2)N2C=CC=CC2=C(C#N)C#N)cc1`, for which the Potency was 15.8 µM (active).

Regarding `CCOC(=O)C1=C(C)NC(C)=C(C(=O)OCC)C1c1cc(N)ccc1OC(F)F`, the Potency was 5.62 µM (active).

For `O=C(NC1CCCCC1)C(c1ccncc1)N(Cc1ccccc1)C(=O)c1ccc(-c2ccccc2)[nH]1` (stereo not drawn), the Potency is 3.98 µM (active).

In the case of `O=C(/C=C/c1cccnc1)/C=C/c1cccnc1`, the Potency is 3.55 µM (active).

For the compound `COCCNC(=O)CCCCCN1C(=O)CCC1=O`, the “activity change, negative = inhibition” value is -10.7% (inactive).

As to `COC(=O)c1ccc(Sc2nnnn2-c2ccccc2)c([N+](=O)[O-])c1`, the Potency is 12.6 µM (active).
